According to the supplement of paper PMC7866885, “A novel bicyclic 2,4-diaminopyrimidine inhibitor of Streptococcus suis dihydrofolate reductase” (PeerJ, 2021):
± gives the standard deviation.

The molecules below were run on Streptococcus suis P1/7 (assay: percent growth relative to DMSO control; higher = less growth inhibition). Conditions: 10 µM; incubation time 18 h.
Experimental: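 CLSI broth microdilution: 5x10^4 CFU of Streptococcus suis (strain P1/7 or HE06) incubated with 10 µM Pathogen Box compound in cation-adjusted Mueller Hinton broth, 37 °C, 5% CO2, 18 h. Growth read as OD600 and expressed as percent of the DMSO-treated control (100%); mean ± SD of three independent experiments.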
`Cc1ccc(NC(=O)c2nc[nH]c2C(=O)Nc2nc3ccccc3[nH]2)c(C)c1` gave a percent growth of 1.93 ± 0.44%.
Work on `CNC1C(OC2C(OC3C(O)C(O)C(NC(=N)N)C(O)C3NC(=N)N)OC(C)C2(O)C=O)OC(CO)C(O)C1O` (configuration not stated) yielded a percent growth of 86.1 ± 18%.
For `Clc1ccc(-n2cc(COc3ccnc4ccccc34)nn2)cc1`, the percent growth was 77.9 ± 13%.
For `Cc1cc(C(=O)Nc2ccc(-c3ccccc3)cc2)no1`, the percent growth was 118 ± 42%.
`CNC(=O)CNc1nc(-c2ccccn2)nc2scc(-c3ccccc3)c12` showed a percent growth of 43 ± 38%.
Molecule `Nc1ncc(-c2ccc(C(F)(F)F)nc2)cc1-c1ccc(C(F)(F)F)nc1` has a percent growth of 101 ± 35%.
For `CCn1ncc2c(NC3CCOCC3)c(CNC(=O)c3ccnn3C)c(C)nc21`, the percent growth was 85.7 ± 26%.
For `NS(=O)(=O)c1cncc(-c2ccc3nccc(-c4cn[nH]c4)c3n2)c1`, the percent growth was 77.6 ± 23%.
Work on `Cc1ncc(-c2ccnc(Nc3ccc(S(C)(=O)=O)cc3)n2)n1C(C)C` yielded a percent growth of 150 ± 100%.
`Cc1ccc2cc(C3NC(=O)c4ccccc4N3)c(Cl)nc2c1` (configuration not stated) gave a percent growth of 116 ± 46%.
Work on `CN1CCN(c2cc(-c3ccc(F)cc3)nc(-c3ccncc3)n2)CC1` yielded a percent growth of 89.1 ± 28%.
`Cc1ccc2[nH]c(C3CCCNC3)c(-c3ccncc3)c2c1` (configuration not stated) showed a percent growth of 89.8 ± 7.2%.
`CC(C)(C)C(=O)N(CCCCCCN1C[C@H](O)[C@@H](O)[C@H](O)[C@H]1CO)C1CCCCCC1` was tested, and the percent growth was 130 ± 56%.
For `Cc1cc(NCC(C)C)c2n[nH]c(-c3ccccc3)c2n1`, the percent growth was 122 ± 79%.
`Cc1cc(C(=O)Nc2cnn(Cc3ccc(Cl)cc3Cl)c2)no1` was tested, and the percent growth was 97.5 ± 11%.
`O=C(NCc1cc(Cl)cc(Cl)c1)c1c(C(F)(F)F)nc2ccccn12` showed a percent growth of 60.6 ± 20%.
`C[C@]1(O)C[C@@H](c2nc(-c3ccc4ccc(-c5ccccc5)nc4c3)c3c(N)nccn32)C1` gave a percent growth of 97 ± 18%.
